Hit rate of the full screen: of about 420,000 compounds, about 64,000 (15%) were called active. Not shown: some 27% with an inconclusive outcome. Only a sample is shown. Unmarked numbers belong to inactive results. The call rests on the fitted dose curve; in most records, active means well fitted inhibition curve with a large enough effect; inconclusive means small, poorly fitted or top-dose-only effect; inactive means flat fitted curve, though single readings scatter.
experiment: qHTS for Inhibitors of human tyrosyl-DNA phosphodiesterase 1 (TDP1): qHTS in cells in absence of CPT; conditions: DT40 Tdp1-/- hTDP1 cells, no CPT, ATP luminescence, 48 h; activity change, negative = growth inhibition: at 46.2 µM (top of the series); further: nearly all actives have a fitted effect of over 55% in size
Outline: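 No-CPT arm: Tdp1-/-;hTDP1 DT40 cells (400/well) plus compounds, incubated ≥48 hr at 37 °C. Readout CellTiter-Glo luminescence.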
On the % scale 0 is the no-effect control and ±100 the full control effect; potency means the concentration at half of the fitted maximal effect.

Compound | activity change, negative = growth inhibition | Potency
COC(=O)Nc1ccc(S(=O)(=O)N2CCN(CCN3C(=O)C4C5C=CC(C5)C4C3=O)CC2)cc1 (configuration not stated) | -6.58% | 
C=CCNC(=O)c1csc(-c2ccccc2)n1 | -15.1% | 
O=C(Nc1ccccc1)/C(=C\c1ccco1)NC(=O)c1ccco1 | -14.5% | 
Cn1c(=O)c(=O)n(C)c2cc(NC(=O)c3ccccc3Br)ccc21 | -6.28% | 
Cn1cccc1C(C#N)c1ccccc1C#N (configuration not stated) | -0.548% | 
COc1ccccc1-c1ccnc(-n2ncc(C(=O)NCCCN3CCOCC3)c2C)n1 | -3.07% | 
CCOc1ccccc1NC(=O)CCn1cnnn1 | -0.862% | 
O=C(NC1CCC(O)CC1)c1ccc(S(=O)(=O)NCc2ccco2)cc1 (configuration not stated) | -15.6% | 
C(=C\c1ccccc1)/CSc1nnc(-c2cccnc2)n1Cc1ccco1 | 4.04% | 
Nc1nc(NC(=O)/C=C/c2ccccc2)nn1-c1ccccc1 | -3.08% | 
Clc1ccc(CN2CCCCCC2)cc1Cl | 7.19% | 
COc1ccc(S(=O)(=O)N2CCOCC2)cc1NC(=O)CC1CC2CCC1C2 (configuration not stated) | 1.4% | 
CC(C)C(NC(=O)c1c(F)cccc1F)C(=O)NNC(=O)c1ccccc1 (configuration not stated) | 11.9% | 
CSc1ccc(/C=N\NC(=O)CC(=O)NC(C)C)cc1 | -2.5% | 
COc1ccccc1OCCNC(=O)c1cc([N+](=O)[O-])cc([N+](=O)[O-])c1 | -0.0294% | 
COCCNc1nc(-n2nc(C)cc2C)nc2sc3c(c12)CCCC3 |  | 5.17 µM (active)
Cc1ccc2occ(/C=N/NC(=O)c3ccccc3C)c(=O)c2c1 |  | 14.6 µM (active)
O=C(NCCCN1CCOCC1)C1CCCN(S(=O)(=O)N2CCCCC2)C1 (configuration not stated) | 32.6% | 
O=C(NCCCn1ccnc1)C1CCCN(S(=O)(=O)c2cc(Cl)ccc2Cl)C1 (configuration not stated) | -24.2% | 
CC1(C(=O)NS(=O)(=O)c2cccs2)CCN1C(=O)Cc1ccc(-c2ccccc2)cc1 (configuration not stated) | -3.62% | 
O=C(c1cccs1)C1C(c2ccc(Br)cc2)NC(=S)NC1(O)C(F)(F)F (configuration not stated) | -27.6% | 
O=C(COC(=O)c1cc(-c2cccs2)nn1-c1ccccc1)Nc1cc([N+](=O)[O-])ccc1Cl | -10.1% | 
Cn1c(=O)c2c(n3c4ccccc4nc13)NC(=O)CC2c1cccc(Cl)c1 (configuration not stated) | -26.7% | 
CCOC(=O)C1=NN(c2ccc(Cl)cc2)/C(=C/C2=NCCc3cc(OC)c(OC)cc32)S1 | -3.61% | 
Cc1ccccc1N1CCN(C(=O)c2cccnc2)CC1 | -19.2% | 
Cc1cc(C)c2nc(N3CCC(C(=O)NCCN4CCOCC4)CC3)sc2c1 | -6% | 

Compound | activity change, negative = growth inhibition | Potency
CCC1CN(CCNC(=O)c2ccsc2)Cc2cc(OC)ccc2O1 (configuration not stated) | -14.3% | 
CN(C)N=Nc1ccc2nc[nH]c2c1 | -13.4% | 
CCOC(=O)/C(N=Nc1cc(C(=O)O)cc(C(=O)O)c1)=C(\O)CCl | 0.226% | 
CCOc1ccc(NC(=S)N2CCCCCC2)cc1 | 8.01% | 
O=C1CCN(CCCc2ccccc2)CCN1CCO | -1.55% | 
O=C(C1CCCN(S(=O)(=O)c2ccc([N+](=O)[O-])cc2)C1)N1CCCCC1 (configuration not stated) |  | 16.4 µM (active)
COCCSc1nnc(NC(=O)CCS(=O)(=O)Cc2ccccc2)s1 | -12.4% | 
COC(=O)C1CCN(C(=O)COC(=O)c2cc(S(=O)(=O)N3CCOCC3)ccc2C)CC1 | -11% | 
O=C(C[C@H]1C[C@H](C(=O)N2CCOCC2)[C@@]2(CCC3CCCC3)c3[nH]c4ccc(Cl)cc4c3CCN2C1=O)NCc1ccco1 |  | 23.1 µM (active)
CNC(=S)NNC(=O)c1sccc1OCc1ccccc1 | 4.06% | 
Cc1ccc(SCC(=O)Nc2nncs2)cc1 | 0.103% | 
COC(CNC(=O)Cn1ncc2ccsc2c1=O)OC | -4.15% | 
O=C1/C(=C/c2ccc3c(c2)OCO3)Oc2cc(OCC(=O)N3CC(O)C[C@H]3C(=O)O)ccc21 (some centres not stated) | -0.893% | 
c1ccc2c(C[n+]3csc4ccccc43)cccc2c1 |  | 0.82 µM (active)
COCn1c(C(O)c2ccccc2)cc2ccccc21 (configuration not stated) | 5.37% | 
Cc1ccc(S(=O)(=O)N2CCN(C)CC2)cc1C(=O)NC1CCCCC1 | -2.9% | 
Oc1ccc(-c2[nH]ncc2-c2nc3ccccc3s2)c(O)c1 | 10.6% | 
C=CCNC(=O)c1ccc2nc(-c3ccco3)c(-c3ccco3)nc2c1 |  | 11.2 µM (active)
Cc1cccc(OCC(=O)Nc2ccc(NC(=O)c3ccco3)c(C)c2)c1 |  | 16.4 µM (active)
COCCCNc1ccn2nc(-c3ccc(CC(C)C)cc3)cc2n1 | -25.7% | 
COc1ccc(NS(=O)(=O)c2cc(NC(=O)/C=C/c3cc(OC)c(OC)c(OC)c3)ccc2N2CCCCC2)cc1 | -18.2% | 
CCCNS(=O)(=O)c1ccc(CCC(=O)NCc2cccnc2)cc1 | -2.63% | 
O=C(O)c1ccccc1OCc1ccccc1Cl | 0.336% | 
Cc1cc(C)c(C#N)c(SCC(=O)NN2CC(=O)N(c3ccccc3F)CC2=O)n1 | -21.5% | 
Cc1ccc(C(=O)Nc2nnc(-c3ccncc3)s2)o1 | -6.33% | 
CCOC(=O)c1nnn2c3ccccc3c(=O)n(C)c12 | 2.33% | 

Compound | activity change, negative = growth inhibition | Potency
Cc1ccccc1NC(=O)C(C)c1ccc(-c2ccccc2)c(F)c1 (configuration not stated) |  | 16.4 µM (active)
Cc1ccc(S(=O)(=O)N2CCN(c3ccccc3)CC2)cc1C | 3% | 
COc1cccc(C(=O)Nc2cccnc2)c1OC | 3.25% | 
O=c1cc(CCl)nc2scc(-c3ccccc3)n12 |  | 16.4 µM (active)
CC(C)(c1ccccc1)c1ccc(OCCN)cc1 |  | 11.6 µM (active)
CCN(CC)S(=O)(=O)c1ccc2c3c(cccc13)C(=O)S2 | -13.9% | 
O=C(COC(=O)c1cccc(Cl)c1)Nc1ccc2[nH]c(=O)[nH]c2c1 | -12.1% | 
Nc1nc2[nH]c(=O)c(=O)[nH]c2c(=O)[nH]1 | 15.7% | 
COc1ccccc1N(CC(=O)N/N=C(\C)c1ccccc1O)S(=O)(=O)c1ccc(C)cc1 |  | 1.64 µM (active)
Cc1cc(C)c(S(=O)(=O)c2cc(F)ccc2C)c(=O)[nH]1 | -0.186% | 
CCCC(=O)Nc1cccc(NC(=S)NC(=O)C(C)Oc2ccc(Cl)cc2Cl)c1 (configuration not stated) | -24.7% | 
OC(COCCC12CC3CC(CC(C3)C1)C2)CN1CCCCC1 (configuration not stated) |  | 16.4 µM (active)
COc1ccc(-c2cc(=O)oc3cc(OCC(=O)N(C)C4CCS(=O)(=O)C4)ccc23)cc1 (configuration not stated) | -0.332% | 
O=C(O)c1ccc(NC(=O)c2cn(-c3ccccc3)nc2-c2ccc(Cl)cc2)cc1 |  | 16.4 µM (active)
COCCn1c(SCC(=O)Nc2ccccc2F)nc2c(c1=O)SCC2 | -2.31% | 
CCOc1ccc(CCNC(=O)COC(=O)C2CCN(S(=O)(=O)c3ccccc3)CC2)cc1OCC | -10.6% | 
O=C(CCc1cn(Cc2ccc(F)cc2)c2ccccc12)NC1CCCCC1 | -9.81% | 
O=C(COC(=O)c1n[nH]c2ccccc12)NCc1ccccc1 | -3.5% | 
CC(=O)NC1=NC(=O)CS1 | -2.82% | 
Cc1ccn2cc(C(=O)NC3CCN(Cc4ccccc4)CC3)nc2c1 | -12.8% | 
COc1ccc2oc(C(=O)NCC(Cc3ccccc3)N(C)C)c(C)c2c1 (configuration not stated) | -72.7% | 
CCSc1sc(CC)cc1C=O | -5.26% | 
CSc1nnc(CNC(=O)c2ccccc2)n1-c1ccc(F)cc1 | 0.927% | 
CCCc1cc(=O)oc2c(C)c(OCC(=O)Nc3ccccn3)ccc12 | -16% | 
CC(=O)c1ccc(NC(=O)c2ccc3c(Cl)c4c(nc3c2)CCCC4)cc1 |  | 18.4 µM (active)
O=C(NCc1ccncc1)c1cccc(NS(=O)(=O)c2ccc(F)c(F)c2)c1 | -8.99% | 

Compound | activity change, negative = growth inhibition | Potency
CC(=O)Oc1cccc(N2C(=O)C3CC=C(Cl)CC3C2=O)c1 (configuration not stated) | -2.61% | 
COC(=O)c1ccccc1NC(=O)c1ccccc1NS(C)(=O)=O | -25.9% | 
CCOc1ccccc1Nc1ccc2nonc2c1[N+](=O)[O-] | -8.37% | 
Cn1c(=O)sc2cc(NS(=O)(=O)c3ccc(C(C)(C)C)cc3)ccc21 | -11.5% | 
O=C(OCCN1C(=O)c2ccccc2C1=O)[C@@H]1CC(O)CN1S(=O)(=O)c1ccccc1[N+](=O)[O-] (some centres not stated) | 4.14% | 
Cc1c(CCC(=O)O)c(=O)oc2c(C)c(OCc3ccccc3Cl)ccc12 | -1.81% | 
CCOC(=O)C1CCN(C(=O)CSc2cc(=O)n(C)c3ccccc23)CC1 | -17.7% | 
O=c1ccc2cc(S(=O)(=O)Nc3ccccc3F)ccc2o1 | -31.6% | 
CCN(CCCNC(=O)Cn1ncc2c([nH]c3ccccc32)c1=O)c1cccc(C)c1 | -22.4% | 
COC(=O)Cc1c(C)c2ccc(OCC(=O)NCc3ccc4c(c3)OCO4)cc2oc1=O | -22.1% | 
CN(C(=O)Nc1ccc(Cl)cc1)n1cnc2ccccc2c1=O | -22.3% | 
COc1ccc(CCNC(=O)CSc2nc3[nH]ncc3c(=O)n2-c2cccc(C(F)(F)F)c2)cc1OC | -5.4% | 
C/C=C/C(=O)OCc1csc(CC(=O)Nc2ccccc2C)n1 | 7.75% | 
COCC(=O)N1CCC2(CCCN(c3ccccc3)C2)CC1 | -15.7% | 
CCOc1cc(NC(=O)c2ccco2)c(OCC)cc1NC(=O)COc1ccccc1 |  | 4.61 µM (active)
COc1ccc(S(=O)(=O)N2CCSCC2)cc1 | 10.9% | 
O=C(Nc1ccc2c(c1)CCC2)c1cccc(S(=O)(=O)Nc2ccccc2Cl)c1 | -14.2% | 
O=C(CNC(=O)c1n[nH]c2ccccc12)Nc1cc(Cl)ccc1Cl | -26% | 
O=C(NC(Nc1nc2ccc([N+](=O)[O-])cc2s1)(C(F)(F)F)C(F)(F)F)c1ccccc1 |  | 0.461 µM (active)
CCN1CCN(C(=O)Cn2nc(C)n3c(cc4c(OC)cccc43)c2=O)CC1 | -9.41% | 
CCOC(=O)CN1CC23C=CC(O2)C(C(=O)Nc2ccc(F)cc2)C3C1=O (configuration not stated) | 3.97% | 
Cc1ccc(S(=O)(=O)NCCC(=O)Nc2ccc(C)c(Cl)c2)cc1C | -5.78% | 
CCOc1ccc(N(CC)S(=O)(=O)N2CCCC(C(=O)Nc3ccc(C(C)=O)cc3)C2)cc1 (configuration not stated) |  | 23.1 µM (active)
Cc1cc(C(=O)N/N=C/c2ccc(N3CCOCC3)cc2)c(C)o1 | -28.1% | 

From PubChem BioAssay AID686978 (National Center for Advancing Translational Sciences (NCATS), 2013)
